The values below come from PubChem BioAssay (NCI).

Experiment [1] is described as follows: NCI Yeast Anticancer Drug Screen. Data for the rad50 strain (AID 155).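 Further: 0% = growth of vehicle-only cultures of the same strain.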 The note with it: S. cerevisiae rad50 strain growth inhibition; at 50.0 µM; stronger effect = higher value. In a few lines: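 Vehicle-treated cultures provide the reference for the growth inhibition reported for compound-exposed, repair-deficient yeast.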
Experiment [2] can be described thus: NCI Yeast Anticancer Drug Screen. Data for the mec2-1 strain (AID 157). The settings on record: S. cerevisiae mec2-1 strain, at 50.0 µM, stronger effect = higher value. The method in brief:
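Compounds were applied to mec2-1 yeast cells. Their growth was then compared with that of vehicle-treated cultures to give growth inhibition.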

Experiment [3] in a line: NCI Yeast Anticancer Drug Screen. Data for the sgs1 mgt1 strain (AID 161).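 Further: 0% = growth of cultures given vehicle only.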 The note with it: S. cerevisiae sgs1 mgt1 strain, at 50.0 µM, stronger effect = higher value. In a few lines:
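Percent growth inhibition was derived by comparing compound-exposed mutant yeast with vehicle-exposed cultures. The strain carries alterations in DNA damage repair.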

Experiment [4] can be described thus: NCI Yeast Anticancer Drug Screen. Data for the cln2 rad14 strain (AID 165).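 Further: 0% = growth equal to vehicle treated cultures.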 The settings on record: S. cerevisiae cln2 rad14 strain, at 50.0 µM, stronger effect = higher value. The method in brief:
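Strain: cln2 rad14 yeast, altered in cell cycle control and DNA damage repair. Read-out: growth inhibition vs vehicle.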

Experiment [5] can be described thus: NCI Yeast Anticancer Drug Screen. Data for the bub3 strain (AID 167). The settings on record: S. cerevisiae bub3 mutant strain, at 50.0 µM, stronger effect = higher value. In a few lines:
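Mutant yeast screening strain plus compound; vehicle-treated cultures serve as the 0% inhibition reference.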

The nature of experiment [6]: NCI Yeast Anticancer Drug Screen. Data for the mlh1 rad18 strain (AID 175). The settings on record: S. cerevisiae mlh1 rad18 strain growth inhibition; at 50.0 µM; stronger effect = higher value. In a few lines: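 A repair-deficient yeast strain is exposed to test compound, and growth is scored relative to vehicle-treated controls.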

SMILES strings stand for the structures. This is part of a sample that, as a whole, favours compounds with a hit. Of some 79,000 tested, about 15% had one in any assay. A number with no mark means an inactive call. Active and inactive are the calls of the source. No stated cut-off is given here; in the data, active means growth inhibition above about 70%; inactive means the rest.

With `O=C(Nc1ccccc1F)C(Cl)(Cl)Cl`, the growth inhibition was 6.55% in experiment [1]; -5.2% in experiment [2]; 9.3% in experiment [3]; -5% in experiment [4]; 16.7% in experiment [5]; 26.2% in experiment [6].

For `CCCCCCCBr`, the growth inhibition is -21.5% in experiment [1]; 9% in experiment [2]; 3.1% in experiment [3]; 0.6% in experiment [4]; -5.45% in experiment [5]; 15.3% in experiment [6].

Regarding `C=CCSc1nc2ccccc2c(=O)n1-c1cc(OC)c(Cl)cc1OC`, the growth inhibition is 9% in experiment [1]; -20.9% in experiment [2]; 15.1% in experiment [3]; 8.45% in experiment [4]; 42.5% in experiment [5]; -9.25% in experiment [6].

For `CC1=C(C)C(=O)OC(C(C)(O)C2(O)CCC3(O)C4CC(Cl)C5(O)C(O)C=CC(=O)C5(C)C4CCC32C)C1` (stereo unspecified), the growth inhibition in experiment [1] is 7.8%; in experiment [2], -37.3%; in experiment [3], -18.7%; in experiment [4], -3.2%; in experiment [5] it was -15.9%; in experiment [6], -52.2%.

As to `CN1CC[CH2][Sn]([Cl])([Cl])[CH2]CC1`, the growth inhibition in experiment [1] was -1.25%; in experiment [2], -5.9%; in experiment [3], 1.15%; in experiment [4], 1.3%; in experiment [5], -17.2%; in experiment [6], 13%.

Take `COc1cc2c(ccc3c4cc(OC)c(OC)cc4c[n+](C)c23)cc1O`: the growth inhibition was -21.7% in experiment [1]; -17.9% in experiment [2]; -9.9% in experiment [3]; 16.4% in experiment [4]; -23.8% in experiment [5]; -65.8% in experiment [6].

With `O=C1Nc2ccccc2C12CNCS2` (stereo unspecified), the growth inhibition in experiment [1] was 5.7%; in experiment [2], 4.55%; in experiment [3], -8.6%; in experiment [4], -23.4%; in experiment [5], -12.8%; in experiment [6], 8.2%.

Regarding `CCOC(=O)c1cc2c(cn1)[nH]c1ccccc12`, the growth inhibition in experiment [1] was 41.2%; in experiment [2], 34.2%; in experiment [3] it was 43.4%; in experiment [4], 0%; in experiment [5], 26.9%; in experiment [6], 16.8%.

In the case of `CN(N)c1ccc([N+](=O)[O-])cc1[N+](=O)[O-]`, the growth inhibition is -5.75% in experiment [1]; -39.1% in experiment [2]; -29.8% in experiment [3]; -6.2% in experiment [4]; -3.2% in experiment [5]; -39.1% in experiment [6].

Take `CN(C)c1ccc(C(c2c(O)c3ccc(O)cc3oc2=O)c2c(O)c3ccc(O)cc3oc2=O)cc1`: the growth inhibition in experiment [1] is 8.4%; in experiment [2], 7.75%; in experiment [3] it was 22.2%; in experiment [4] it was 32.7%; in experiment [5] it was 3.9%; in experiment [6], 11.4%.

Consider `O=C(O)C(=O)O.[NH2-].[NH2-].[Pt+2]`, for which the growth inhibition in experiment [1] is 8.3%; in experiment [2], -4.9%; in experiment [3], 0.15%; in experiment [4] it was -5.05%; in experiment [5] it was 2.6%; in experiment [6], -3.8%.

Take `C1CN1[PH+](N1CC1)N1CC1.[C-]#[O+].[C-]#[O+].[C-]#[O+].[C-]#[O+].[C-]#[O+].[W]`: the growth inhibition is -12.8% in experiment [1]; -3.85% in experiment [2]; -21% in experiment [3]; -43.9% in experiment [4]; 13.1% in experiment [5]; 3.1% in experiment [6].

Take `CN(C)CC#CCN(C)C`: the growth inhibition is 28.1% in experiment [1]; 5% in experiment [2]; -1% in experiment [3]; -10.8% in experiment [4]; 0.45% in experiment [5]; 7.2% in experiment [6].

Regarding `CC(=O)OC(C)(C)/C=C/C(=O)[C@](C)(O)[C@H]1[C@H](O)C[C@@]2(C)[C@@H]3CC=C4[C@@H](C=C(O)C(=O)C4(C)C)[C@]3(C)C(=O)C[C@]12C`, the growth inhibition is -4.6% in experiment [1]; -36.5% in experiment [2]; -14.6% in experiment [3]; -10.8% in experiment [4]; -15.7% in experiment [5]; -16.1% in experiment [6].

Take `CCC(/C=N/N=C(N)N)=N\N=C(N)N`: the growth inhibition in experiment [1] is 8.4%; in experiment [2], -2.6%; in experiment [3], -0.75%; in experiment [4] it was -18.4%; in experiment [5], 19.9%; in experiment [6], -10.3%.

As to `CC1=C(C)CN(CCc2c[nH]c3ccccc23)C(C#N)C1` (stereo unspecified), the growth inhibition in experiment [1] was 0.6%; in experiment [2], 2.3%; in experiment [3], 3.95%; in experiment [4], 60.5%; in experiment [5], 11.9%; in experiment [6] it was 12.5%.

On to `O=[N+]([O-])c1cccc2cccnc12`, for which the growth inhibition is -11.4% in experiment [1]; -13.8% in experiment [2]; 6.75% in experiment [3]; 4.2% in experiment [4]; 0.4% in experiment [5]; -1.75% in experiment [6].

Turning to `Nc1ccccc1Nc1ccccc1C(=O)[O-].Nc1ccccc1Nc1ccccc1C(=O)[O-].[Cu+2]`, the growth inhibition in experiment [1] is -3.5%; in experiment [2], 7.8%; in experiment [3], -19.5%; in experiment [4], -3.3%; in experiment [5] it was -11.8%; in experiment [6], 7.75%.

Regarding `C=[CH][Sn]([CH]=C)([c]1ccccc1)[c]1ccccc1`, the growth inhibition in experiment [1] was -7.5%; in experiment [2], -12.8%; in experiment [3], -14.2%; in experiment [4], -0.65%; in experiment [5] it was -26.8%; in experiment [6], 12.3%.

As for `Cc1c[nH]c2c1C13CC1CN(C(=O)c1cc4cc(NC(=O)c5cc6ccccc6o5)ccc4[nH]1)C3=CC2=O` (stereo unspecified), the growth inhibition in experiment [1] is 84.9% (active); in experiment [2], 91.4% (active); in experiment [3] it was 90.3% (active); in experiment [4], 88.2% (active); in experiment [5], 90.2% (active); in experiment [6], 89% (active).

For the compound `N#CC1=C(C#N)C(=O)C(Cl)=C(Cl)C1=O`, the growth inhibition was 14.9% in experiment [1]; 24.9% in experiment [2]; 16.9% in experiment [3]; 8.7% in experiment [4]; 16.6% in experiment [5]; 29.2% in experiment [6].
